SMN2 splice enh: SMN2 splice variant enhancement | Potency, µM (doses to about 46.1 µM), for the others: at the top dose activity change, positive = activation, hits mostly activators | HEK293 SMN2-luciferase splicing reporter, luminescence, 30-36 h | hit rate 2.8% among 210,000; note: % of control where 0% means no effect; nearly all actives have a fitted effect of over 55% in size
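HEK293 cells carry an SMN2 minigene-luciferase reporter in which exon 7 inclusion puts luciferase in frame. Cells were seeded at 2000 cells/well, attached for 10-12 hours, then exposed to compounds for 30-36 hours at 37C before ONE-Glo luminescence.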
Rab9 promoter act: activators of Rab9 promoter | Huh7 Rab9 promoter-luciferase reporter, luminescence, 24 h | Potency, µM (top dose mostly 9.22 µM), for inactives: top-dose activation, negative = inhibition, usual class: activators | hit rate 2.8% among 320,000 | AID 485297; note: % of control where 0% means no effect; nearly all actives have a fitted effect of over 60% in size
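Luminescence from Amplite-detected luciferase (10 minutes, ambient) reports Rab9 promoter activation. Before that, stable Rab9-luciferase Huh7 cells (1500/well, reduced-serum OP-MEM I plus 10% FBS) were exposed to compound for 24 hours at 37C.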
FLuc modulator: firefly luciferase modulation, counter-screen for miR-21 project. P08659. purified FLuc, Km substrates, luminescence inhibition. Potency, µM (series often up to 57.5 µM), without a hit: at the top dose activity change, negative = inhibition, most hits filed as inhibitors. hit rate 6.9% among 360,000. AID 588342;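 note: plate controls were vehicle for no effect and reference inhibitor for full effect; nearly all actives have a fitted effect of over 55% in size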
Target sequence (P08659 whole entry, looked up): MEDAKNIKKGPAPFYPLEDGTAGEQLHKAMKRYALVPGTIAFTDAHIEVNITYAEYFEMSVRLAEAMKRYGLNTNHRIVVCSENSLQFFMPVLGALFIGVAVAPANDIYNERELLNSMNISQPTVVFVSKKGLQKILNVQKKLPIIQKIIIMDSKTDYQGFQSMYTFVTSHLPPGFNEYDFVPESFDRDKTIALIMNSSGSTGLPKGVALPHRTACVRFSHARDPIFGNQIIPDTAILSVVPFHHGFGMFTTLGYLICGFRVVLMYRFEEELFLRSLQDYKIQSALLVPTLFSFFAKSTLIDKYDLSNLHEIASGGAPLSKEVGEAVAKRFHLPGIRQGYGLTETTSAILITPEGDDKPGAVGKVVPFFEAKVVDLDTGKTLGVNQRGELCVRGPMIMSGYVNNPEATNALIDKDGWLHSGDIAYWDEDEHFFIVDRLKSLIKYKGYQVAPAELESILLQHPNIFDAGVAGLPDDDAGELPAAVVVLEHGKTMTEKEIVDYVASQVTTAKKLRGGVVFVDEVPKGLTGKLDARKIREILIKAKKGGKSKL
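Purified P. pyralis luciferase, 10 nM final, with Km-level 10 uM D-luciferin and 10 uM ATP in 50 mM Tris acetate pH 7.5, 10 mM Mg acetate, 0.01% Tween-20, 0.05% BSA; 6-point qHTS titration about 60 µM downward; luminescence read.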
NPC1 prom act: NPC1 promoter activation; Huh7 NPC1 promoter luciferase reporter, 24 h; Potency, µM (series often up to 9.22 µM), for the others: at the top dose activation, most hits filed as activators; hit rate 2.4% among 320,000; note: % of control where 0% means no effect; nearly all actives have a fitted effect of over 60% in size
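Stably transfected Huh7 (NPC1 promoter→luciferase), 1500 cells/well in Opti-MEM + 10% FBS, 2 h settle, then compound 24 h at 37 °C. Luminescence after 10 min with Amplite reagent.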
ELG1 genotox: induces genotoxicity in HEK293T cells with luciferase-tagged ELG1 | Potency, µM (titrated, usually from 46 µM), for inactives: at the highest dose activity change, positive = activation, most hits filed as activators | hit rate 1.3% among 330,000 | AID 504466 | HEK293T ELG1-luciferase reporter, luminescence, 16 h; note: % of control where 0% means no effect; nearly all actives have a fitted effect of over 60% in size
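ELG1-luciferase HEK293T cells, 2,000/well; compound pinned in; 16 hr, 37 °C, 5% CO2; ONE-Glo, 30 min RT; luminescence on CCD imager.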
Active calls of the source: *; u = inconclusive; x = no result shown; ! = not confirmed by another sample. Only some compounds are listed: those with a hit (about 7.5% of all), similar ones and a draw of the others. Calls come from the whole dose curve; as a rule, active = well fitted curve in the direction sought with a large enough effect; inconclusive = small, poorly fitted or top-dose-only effect, or another doubt; inactive = no such curve, though single readings can be large; an effect the other way counts as inactive or inconclusive. Potency is the fitted concentration of half-maximal effect.

SMILES | SMN2 splice enh | Rab9 promoter act | FLuc modulator | NPC1 prom act | ELG1 genotox
O=C(COc1ccc(Cl)cc1Cl)NC(=O)N1CCOCC1 | 20% | -5% | 21µM* | -5% | 5%
CCCS(=O)(=O)Nc1cccc(-c2cn3c(n2)SCC3)c1 | x | 0% | -2% | -2% | 0%
COC(=O)C1CCN(C(=O)CSc2nc3ccc(OC)cc3[nH]2)CC1 | 11% | -2% | 0% | 15% | 5%
CCc1ccccc1N1CSC2=C(C#N)C(c3ccccc3F)CC(=O)N2C1 (configuration not stated) | -5% | -3% | u | -2% | -2%
Cc1[nH]c2ccc(C(=O)NCCCN3CCCCC3)cc2c1C | x | 5% | 2% | 0% | 7%
c1ccc(OCc2cc(-c3ccccc3)no2)cc1 | u | 2.8µM* | 12µM* | u | 17%
O=C(O)c1cccc(N2CCCC2=O)c1 | -2% | -1% | -18% | 0% | 3%
COc1ccc(CCC(=O)NC2CC(=O)N(c3ccc(C)cc3)C2)cc1 (configuration not stated) | x | x | -6% | x | x
Cc1cc(C(=O)COC(=O)c2nc3nccc(C)n3n2)c(C)n1CC1CCCO1 (configuration not stated) | -21% | -6% | -16% | 8% | 2%
CC(=O)c1cc2c(cc1NS(=O)(=O)c1cccc(C(=O)O)c1)OCO2 | x | -2% | 2% | 1% | 3%
CCCOC(=O)Nc1nc(-c2ccc(C)cc2)c(C)s1 | 5% | 16% | -18% | 8% | 1%
Cn1nc(C(F)(F)F)cc1C(=O)Nc1ccc(-c2ccno2)cc1 | x | -2% | -8% | -10% | -15%
CCN(CC)CCNCC(=O)N1c2ccccc2CCc2ccc(NC(=O)OC)cc21 | x | -6% | 0% | -1% | u
CCC(=O)N1c2ccccc2[C@@H](N(C(C)=O)c2ccccc2)C[C@H]1C | 7.9µM* | 14% | 0% | 2% | 23µM*
COc1ccc(O)c(/C=C(\C#N)C(=O)Nc2cccnc2)c1 | 5% | 21% | 4.8µM* | 8% | u
N#Cc1ccccc1NC(=O)COC(=O)c1ccc2c(c1)OCCO2 | 6% | u | 19µM* | 1% | 6%
CN(C)c1ccc(C(=O)C(=O)c2ccccc2)cc1 | x | u | 24µM* | 18% | 17%
O=C(/C=C/c1ccccc1)Nc1ccc2c(c1)OCCO2 | 1.1µM* | 0.45µM* | 0.21µM* | 0.5µM* | u
Cc1cc(OCC(=O)OCC(=O)N2CCc3ccccc32)ccc1Cl | x | 2% | x | 0% | 1%
COc1ccccc1CNC(=O)c1oc2ccc3c(c2c1C)C(=O)CC(C)(C)O3 | 13% | x | 5.4µM* | x | x
c1ccc(OCCSc2nnnn2-c2ccccc2)cc1 | 16µM* | 0.89µM* | 2.7µM* | 2.5µM* | 3.7µM*
O=C(c1cc(-c2ccc(Cl)cc2)nc2ccccc12)N1CCOCC1 | x | 6% | 19µM* | 1% | -13%
Cc1ccc(NC(=O)Cc2noc3ccccc23)nc1 | 25% | -3% | u | 15% | 5%
COc1ccc(NC(=O)c2ccccc2NS(C)(=O)=O)cc1OC | -4% | -5% | 17µM* | -5% | -3%
O=C1c2ccccc2-c2nc3ccccc3nc21 | 13µM* | 2.2µM* | 15µM* | 2.8µM* | 4.5µM*
SMILES | SMN2 splice enh | Rab9 promoter act | FLuc modulator | NPC1 prom act | ELG1 genotox
Oc1[nH]c2ccccc2c1N=Nc1ccccc1F | 22µM* | u | u | u | u
Fc1ccc(CSc2nc3ncccc3[nH]2)cc1 | u | u | 13µM* | u | u
O=c1oc2c(CN3CCOCC3)c(O)ccc2c2c1CCCC2 | -15% | -2% | 0% | 23% | -14%
O=C(COC(=O)c1cccnc1Cl)Nc1ccc(N2CCCCC2)cc1 | x | u | x | 0% | 8%
Cc1ccc(-n2ncc3c(SCC(=O)Nc4cc(C)on4)ncnc32)c(C)c1 | -14% | -4% | 1% | -9% | -2%
c1ccc(Nc2scc(-c3ccccc3)[n+]2Cc2ccco2)cc1 | -7% | u | 17µM* | -4% | u
COc1cc(/C=C2\C(=N)N3N=C(S(C)(=O)=O)SC3=NC2=O)ccc1OCCOc1ccccc1C | x | -1% | -4% | -3% | 1%
COC(=O)c1sc(N/N=C/c2ccc(C(C)C)cc2)nc1C | x | u | 19µM* | 29% | 13%
COCCCNC(=O)c1cccn2c(=O)c3cc4ccccc4cc3nc12 | -33% | 19% | 15µM* | 27% | 11%
COc1ccc(C(=S)Nc2ccc(N(C)C)cc2)cc1 | 11µM* | 2.8µM* | 1.5µM* | 3.2µM* | u
COc1ccc(CNc2nc3ccccc3n2C)c(O)c1 | x | 3.2µM* | 8.5µM* | 2.5µM* | u
O=C(CSc1nc2ccc(NC(=O)CSc3nnnn3-c3ccccc3)cc2s1)Nc1ccccc1 | -29% | -2% | 5% | -4% | 13%
O=C(CNC(=O)c1ccc(Br)cc1)OCC(=O)c1ccccc1 | x | 1% | -3% | 1% | 4%
COc1ccc(S(=O)(=O)Nc2cccc(-c3ccc(N4CCOCC4)nn3)c2)cc1F | x | x | 6.7µM* | x | x
CC(C)c1ccc(N(CC(=O)NCc2ccc(F)cc2)C(=O)c2snc(C(N)=O)c2N)cc1 | x | -3% | 1% | -1% | -4%
Cc1nnc(N/N=C\c2ccc(-c3cccc(C(=O)O)c3)o2)n1N | -10% | u | 11µM* | -1% | 0%
Cc1ccc(OCc2cc(C(=O)N(C)CC3CCOCC3)no2)cc1C | x | 3.2µM* | 12µM* | 2.8µM* | u
O=C(COC(=O)c1ccccc1Br)NCC1CCCCC1 | x | x | x | x | 12%
COc1ccc(/C=C2\SC(=S)N(CCC(=O)Nc3ccccc3C(=O)O)C2=O)cc1 | x | -1% | 21µM* | -5% | -2%

Screening results deposited in PubChem BioAssay by National Center for Advancing Translational Sciences (NCATS).
